# Hsp70 act: switches on Hsp70 transcription | HeLa Hsp70 promoter luciferase reporter, luminescence; scaled: vehicle 0, proteasome-inhibitor control 100% | activation, % at 10 µM | 200,000 compounds, 0.04% hits | AID 1203;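 active = activation above the mean across all tested compounds plus 3 SD, cutoff set per campaign, cut at about 5.5% in these data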
# Arbovirus anti: blocks arbovirus infection; arbovirus infection cell-based antiviral screen; inhibition, % at 10 µM; 200,000 compounds, 0.37% hits; AID 1251; in the data active = inhibition above about 30%
# PKD1 inh: inhibitors of human PKD1 kinase; PKD1 kinase fluorescence polarization assay; 200,000 compounds, 0.056% hits; AID 797; inhibition, % (concentration not given with the values); Q15139; in the data active = inhibition above about 50%
# Target sequence (Q15139 whole entry, looked up): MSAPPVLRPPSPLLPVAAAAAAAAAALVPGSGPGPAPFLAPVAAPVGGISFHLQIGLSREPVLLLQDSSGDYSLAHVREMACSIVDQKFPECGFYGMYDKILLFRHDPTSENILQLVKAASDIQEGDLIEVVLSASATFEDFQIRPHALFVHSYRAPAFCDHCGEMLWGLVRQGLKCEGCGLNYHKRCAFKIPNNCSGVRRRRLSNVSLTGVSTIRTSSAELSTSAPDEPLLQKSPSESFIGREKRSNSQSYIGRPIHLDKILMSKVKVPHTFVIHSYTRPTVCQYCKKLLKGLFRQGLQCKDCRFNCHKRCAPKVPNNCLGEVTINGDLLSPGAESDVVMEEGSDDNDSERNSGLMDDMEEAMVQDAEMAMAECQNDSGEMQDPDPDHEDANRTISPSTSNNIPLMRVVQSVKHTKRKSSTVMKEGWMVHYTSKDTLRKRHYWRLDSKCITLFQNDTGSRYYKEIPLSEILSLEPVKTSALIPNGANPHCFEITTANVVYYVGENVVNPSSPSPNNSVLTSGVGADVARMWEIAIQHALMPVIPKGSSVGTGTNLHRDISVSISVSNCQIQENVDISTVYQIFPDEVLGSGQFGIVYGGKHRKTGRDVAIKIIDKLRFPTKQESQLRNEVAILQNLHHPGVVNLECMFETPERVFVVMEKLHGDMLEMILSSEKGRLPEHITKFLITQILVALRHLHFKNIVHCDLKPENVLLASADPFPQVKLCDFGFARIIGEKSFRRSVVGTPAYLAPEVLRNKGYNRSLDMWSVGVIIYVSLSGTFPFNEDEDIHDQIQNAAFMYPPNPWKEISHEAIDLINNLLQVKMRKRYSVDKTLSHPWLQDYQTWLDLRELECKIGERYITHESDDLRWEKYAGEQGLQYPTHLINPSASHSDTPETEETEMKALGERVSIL
# HMGR II inh: inhibitors of class II HMG-CoA reductase from Enterococcus faecalis | purified E. faecalis HMGR, NADPH absorbance 340 nm kinetic | inhibition, % at 10 µM | 190,000 compounds, 0.41% hits;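 active = inhibition above a set limit, the median over all tested compounds plus 3 SD, cut at about 9.5% in these data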;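 note: enzyme runs in reverse so mevalonate oxidation gives rising NADPH absorbance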
# Wee1 degr inh: inhibitors of human Wee1 degradation. AID 1321. 220,000 compounds, 1.2% hits. HeLa Luc-Wee1K328M stability, luciferase luminescence; 100% = proteasome inhibitor MG132 effect. reporter increase, % at 5 µM. P30291;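 active = activation above the mean of all tested compounds plus 3 SD, set per screening run, cut at about 8.8% in these data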;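 note: cells exposed to compound for 20 h before luminescence read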
# FP interf 140K: FP interference, PKD inhibitor counter-screen. shares compounds with PKD1 inh. PKD1 FP assay interference counter-screen, fluorescence polarization. inhibition, % at 10 µM. 85 tested, under 10 active. AID 1315; call rule not given here
# Numbers stand for hits; n = inactive; x = no result given. Shown are actives, neighbours in structure and some others; about 2% of the full set was active somewhere.
SMILES,Hsp70 act,Arbovirus anti,PKD1 inh,HMGR II inh,Wee1 degr inh,others
CCN1/C(=C/C(C)=O)Sc2ccc(OC)cc21,n,n,78,n,n,FP interf 140K=n
Cc1ccc(C)n1-c1ccccc1N1CCCCC1,n,n,n,n,n,
COc1cc(NC(=O)CCCC(=O)OCC(F)(F)C(F)F)nc(OC)n1,n,106,n,n,n,
CCCNC(=O)CN(c1ccc(F)cc1)S(=O)(=O)c1ccc2c(c1)OCCO2,n,n,56,n,n,FP interf 140K=n
CCOC(=O)c1[nH]c2cc(OC)c(OC)cc2c1NC(=O)CN1CCN(C)CC1,n,n,76,n,n,FP interf 140K=n
COc1ccc2nc3sc(C(=O)NCCCN4CCc5ccccc5C4)cc3cc2c1,n,n,56,n,n,FP interf 140K=n
COc1ccc(S(=O)(=O)N(C)C)cc1NC(=O)CSc1nnc(-c2cccnc2)o1,n,n,n,13,n,
CCOc1ccc(-c2[nH]ncc2Oc2ccccc2OCC)c(O)c1,n,n,n,24.5,n,
COCC(C)n1c(C)cc(C(=O)COC(=O)c2nc3nc(C)cc(C)n3n2)c1C (configuration not stated),n,n,98,n,n,FP interf 140K=n
Cn1c(=O)[nH]c(=O)c2c1nc(NC1CCCCC1)n2CC(=O)NC1CCCCC1,n,n,101,n,n,FP interf 140K=n
COc1ccc(N(C(C)=O)c2nc(C)cc(C)c2C#N)c(OC)c1,n,n,n,n,n,
COc1ccc(C2C=C(c3ccc(C)cc3)Nc3ncnn32)cc1 (configuration not stated),n,86,n,n,n,
Nc1ccccc1-c1nc2ccccc2s1,n,n,n,n,n,
CC(C)CCNC(=O)COc1ccc(N(C)S(=O)(=O)c2ccc(F)cc2)cc1,n,n,n,n,n,
O=C(O)Cn1cnc2ccccc2c1=O,n,n,n,n,9.6,
COc1cccc(NC(=O)c2ccc(-c3ccccc3[N+](=O)[O-])o2)c1,n,n,n,n,n,
Cc1c(N/N=C(\C#N)C(=O)c2ccc(Cl)cc2)c(=O)n(-c2ccccc2)n1C,n,n,62,n,n,FP interf 140K=n
O=C(C1CC1)N1CCC(C(O)(c2ccccc2)c2ccccc2)CC1,n,n,n,n,n,
O=C(CNC(=S)N(Cc1ccccc1F)C1CCCCC1)NCCN1CCOCC1,n,n,n,n,n,
CCOC(=O)N1CCC(NS(=O)(=O)c2cc(Br)cc3c2N(C(=O)CC)CC3)CC1,n,n,66,n,n,FP interf 140K=n
O=C(Nc1cc(=O)[nH]c2ncnn12)c1ccccc1F,x,x,x,x,9.4,
CCN(CC)c1ccc(NC(=O)c2ccccc2F)cc1,n,n,n,n,9.2,
Nc1nn2cc(-c3ccccc3)nc2c2ccccc12,n,n,n,11,n,
CC1(C)CC(=O)C(C(=O)c2ccccc2)C(=O)C1,n,n,n,n,n,
CCc1cc(=O)oc2cc(C)cc(OCC(=O)C(C)(C)C)c12,n,n,n,n,n,
SMILES,Hsp70 act,Arbovirus anti,PKD1 inh,HMGR II inh,Wee1 degr inh,others
CC(C)CC(NC(=O)OC(C)(C)C)c1cn([C@@H](CCCCNC(=O)OC(C)(C)C)C(=O)N2CCN(C(=O)OC(C)(C)C)CC2)nn1 (some centres not stated),n,n,n,n,10,
Cc1nnc(SCC(=O)Nc2ccc(-c3nc4ccccc4s3)cc2)s1,n,n,n,n,n,
COC(=O)c1ccc(OCC(=O)Nc2ccsc2C(=O)OC)cc1,n,n,n,12,n,
CCc1ccccc1NC(=O)c1cccc(NC(=O)/C=C/c2ccco2)c1,n,n,n,n,n,
CCOc1cccc(C2C(C(=O)c3ccc(C)o3)=C(O)C(=O)N2c2nccs2)c1 (configuration not stated),n,n,88,n,n,FP interf 140K=71
CN(C)/C=C(/C(=O)c1ccc(Cl)cc1Cl)S(=O)(=O)c1ccccc1,n,n,n,n,9.6,
CCOC(=O)c1ccc(CC(=O)c2ccc(O)c(O)c2O)o1,n,n,n,n,n,
CCCNC(=O)c1ccc2c(c1)CCN2S(C)(=O)=O,n,n,n,n,n,
NS(=O)(=O)c1cccc(NC(=O)COC(=O)Cc2ccc(Cl)cc2)c1,n,n,n,n,n,
O=C1CC(c2ccccc2Cl)c2c(sc3c(=O)[nH]c(CCl)nc23)N1 (configuration not stated),x,x,x,x,n,
O=C(Nc1ccc(N2CCN(C(=O)c3ccco3)CC2)c(Cl)c1)c1cccnc1,n,n,n,n,n,
COc1ccc(C)cc1N(CC(=O)N/N=C/c1ccc2c(c1)OCO2)S(C)(=O)=O,n,n,n,n,n,
O=C(c1ccc2nccnc2c1)N1CCN(Cc2ccc3c(c2)OCO3)CC1,n,n,n,n,n,
COC(=O)c1cccc2c1-c1ccccc1/C2=N/O,n,n,70,n,n,FP interf 140K=n
CC(C)NS(=O)(=O)c1ccc(CCC(=O)NCc2ccncc2)cc1,n,n,n,n,9.5,
CCOc1ccc(C(=O)NCC(=O)OCC(=O)N2CCCC2)cc1,n,n,n,n,n,
O=C(NCc1ccc(S(=O)(=O)Nc2ccccc2Cl)s1)c1ccccc1,x,x,x,x,n,
O=C(Cn1c(-c2cscn2)nc2ccccc21)Nc1cc(F)ccc1F,n,n,n,n,n,
Cc1ccc(C)c(N2CCN(C(=O)Cc3ccc(-n4c(=O)[nH]c5ccsc5c4=O)cc3)CC2)c1,n,36,n,n,n,
CCN(CC)S(=O)(=O)c1ccc(S(=O)(=O)N2CCCC2)cc1,n,n,n,9.9,n,
CCOC(=O)CNC(=O)c1cc(-c2ccccn2)nc2c(C)c(Cl)ccc12,n,n,n,n,n,
COc1ccccc1NC(=S)NC(=O)c1ccc(-c2ccc(Cl)cc2)o1,n,n,n,n,14,
CCCCC/C(=N\NC(=O)Nc1ccccc1)c1ccccc1,n,n,n,n,9.2,
CCC(C)(C)n1nnnc1C(c1ccc2ncccc2c1)N1CCN(c2ccc(O)cc2)CC1 (configuration not stated),x,x,x,x,n,
CCC(=O)Nc1ccc(N2CCCCC2)cc1,n,n,n,n,n,
SMILES,Hsp70 act,Arbovirus anti,PKD1 inh,HMGR II inh,Wee1 degr inh,others
COC(=O)c1ccc2c(c1O)C(=O)c1ccccc1C2=O,n,n,n,n,n,
Cn1c(OCc2cccnc2)nc2c1c(=O)n(Cc1ccc(Br)cc1)c(=O)n2C,n,n,97,14,n,FP interf 140K=n
C=CCn1c(SC(C)C(=O)NCc2ccc3c(c2)OCO3)nnc1C1CCCCC1 (configuration not stated),n,n,97,n,n,FP interf 140K=n
Cc1ccc(S(=O)(=O)Oc2ccc(/C=C(/NC(=O)c3ccccc3)C(=O)NC(C)C(=O)O)cc2)cc1 (configuration not stated),n,n,n,n,n,
CC(C)C[C@H](NC(=O)c1nc[nH]c1C(=O)NCCCCCNC(=O)OC(C)(C)C)C(=O)OCc1ccccc1,n,n,n,n,n,
COCCCNC(=S)NCCNc1nc2c(C)c(C)ccc2cc1C#N,n,n,n,n,n,

# Screening results from PubChem.
